KB-V1 MDR tox – KB-V1 MDR subline cytotoxicity | KB-V1 MDR cells viability, CellTiter-Glo, 72 h | Potency, µM (titrated, usually from 46.1 µM), most hits filed as cytotoxic | hit rate 3.4% among 400,000; also: nearly all actives have a fitted effect of over 60% in size
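Readout: CellTiter-Glo luminescence, 10 min after addition. Cells: KB-V1 MDR subline, 72 h at 37 degrees C with compound. Analysis: corrected, normalized data fitted to concentration-effect curves.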
KB-3-1 tox – kills parental KB-3-1 adenocarcinoma cells. KB-3-1 viability, CellTiter-Glo ATP luminescence, 72 h. Potency, µM (series often up to 46.1 µM), usual class: cytotoxic. hit rate 1.4% among 400,000. AID 1347075; also: nearly all actives have a fitted effect of over 60% in size
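Screening of KB-3-1 cells (DMEM, 10% FBS, phenol-red free) ran from lowest to highest compound concentration; after 72 h at 37 °C viability was read luminescently and curves fitted.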
RORg inh – blocks mouse ROR gamma transcriptional activity; Drosophila S2 Gal4-RORgamma UAS-luciferase reporter, 20 h; Potency, µM (top dose mostly 53.6 µM), hits mostly inhibitors; hit rate 5.4% among 310,000; P51450; also: nearly all actives have a fitted effect of over 60% in size
Target sequence (P51450 whole entry, looked up, the tested form may be a part): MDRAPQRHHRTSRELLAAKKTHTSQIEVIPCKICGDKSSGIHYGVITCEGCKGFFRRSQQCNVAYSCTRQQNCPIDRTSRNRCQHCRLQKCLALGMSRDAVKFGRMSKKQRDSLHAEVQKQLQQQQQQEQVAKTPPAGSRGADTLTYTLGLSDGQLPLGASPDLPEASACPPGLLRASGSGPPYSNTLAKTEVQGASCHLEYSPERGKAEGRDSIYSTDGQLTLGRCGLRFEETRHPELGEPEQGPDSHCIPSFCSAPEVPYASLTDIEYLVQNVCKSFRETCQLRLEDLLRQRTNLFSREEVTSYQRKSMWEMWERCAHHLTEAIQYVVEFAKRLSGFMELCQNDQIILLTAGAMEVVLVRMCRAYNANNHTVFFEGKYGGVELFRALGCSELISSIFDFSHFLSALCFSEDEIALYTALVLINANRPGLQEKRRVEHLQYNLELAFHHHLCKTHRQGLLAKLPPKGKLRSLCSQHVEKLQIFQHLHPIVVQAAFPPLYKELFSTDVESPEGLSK
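Drosophila Schneider cells stably carrying a metallothionein-driven Gal4 DBD–ROR gamma fusion and a UAS-Photinus luciferase reporter were exposed to compound for 1 hr, then induced with copper sulfate (700 uM final) for 20 hr at ambient temperature before luminescence reading.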
SW480 rereplic – DNA re-replication induction in SW480 cells | SW480 DNA re-replication, Hoechst DNA content imaging, 48 h | Potency, µM (series often up to 46.1 µM), usual class: activators | hit rate 1.8% among 340,000 | AID 624297; also: nearly all actives have a fitted effect of over 55% in size
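DNA re-replication was detected as more nuclei of elevated Hoechst intensity after 48 hr exposure to compound (23 nL pinned per well of 250 cells).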
MCF10A rerep – induces DNA re-replication in MCF 10a normal breast cells. Potency, µM (titrated, usually from 46.1 µM), hits mostly activators. hit rate 2.9% among 350,000. AID 624296. MCF 10A DNA re-replication, Hoechst nuclear intensity, 48 h; also: nearly all actives have a fitted effect of over 50% in size
Gal4-VP16 FLuc – Gal4-VP16 reporter inhibition counter-screen; hit rate 3.5% among 310,000; Drosophila S2 Gal4-VP16 UAS-luciferase, luminescence, 20 h; Potency, µM (series often up to 53.6 µM), actives largely listed as inhibitors;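 also: Gal4-VP16 expression switched on by copper sulfate through the metallothionein promoter; nearly all actives have a fitted effect of over 50% in size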
Each line names hits and unclear results; the compound was inactive in the other large screens. Only some compounds are listed: those with a hit (about 10% of all), similar ones and a draw of the others. Calls follow the shape of the dose curve; as a rule, active = well fitted curve in the direction sought with a large enough effect; inconclusive = small, poorly fitted or top-dose-only effect, or another doubt; inactive = no such curve, though single readings can be large; an effect the other way counts as inactive or inconclusive.

CCSc1nc(-c2ccc(Cl)cc2)nc2c1Cc1c(CO)cnc(C)c1O2	KB-V1 MDR tox inconclusive (no result: RORg inh, SW480 rereplic, MCF10A rerep, Gal4-VP16 FLuc)
CCC(Nc1ccc(-c2nc(-c3ccco3)no2)cc1[N+](=O)[O-])c1ccccc1 (stereo not given)	none (no result: RORg inh, SW480 rereplic, MCF10A rerep, Gal4-VP16 FLuc)
Cc1c(C(=O)NCc2cccc(Cl)c2)sc2ncnc(N(C)C3CCCCC3)c12	none (no result: RORg inh, SW480 rereplic, MCF10A rerep, Gal4-VP16 FLuc)
COc1cc(OC)cc(-c2nc3nc(C)c(CCC(=O)Nc4ccc(Cl)cc4)c(C)n3n2)c1	none (no result: RORg inh, SW480 rereplic, MCF10A rerep, Gal4-VP16 FLuc)
CN1CCC(=C2c3ccccc3C=Cc3ccccc32)CC1	KB-V1 MDR tox inconclusive, RORg inh inconclusive, SW480 rereplic inconclusive, MCF10A rerep inconclusive
Cc1ccc(CNC(=O)CS(=O)Cc2nc(-c3ccccc3C)oc2C)cc1 (stereo not given)	RORg inh 11.2µM
CC(C)(C)c1ccc(-c2nc(C=O)c3ccccn23)cc1	KB-V1 MDR tox 16µM
Oc1ccc2ccc(Cl)cc2c1	none (no result: RORg inh, Gal4-VP16 FLuc)
CC(C)(C)c1ccc(/C=C/C(=O)Nc2cccnc2)cc1	MCF10A rerep inconclusive
CC1=C(C(=O)Nc2ccccc2C(=O)N2CCN(c3ccccc3)CC2)SCCO1	KB-3-1 tox inconclusive (no result: RORg inh, SW480 rereplic, MCF10A rerep, Gal4-VP16 FLuc)
Nc1[nH]n(-c2ccccc2)c(=O)c1N=Nc1ccc2c(c1)OCO2	KB-3-1 tox inconclusive, RORg inh inconclusive
CCn1c(-c2cc(-c3cc(OC)ccc3OC)nc3ccccc23)n[nH]c1=S	RORg inh 8.9µM
N#Cc1c(NC(=O)C2CCCO2)sc2c1CCCCCC2 (stereo not given)	KB-V1 MDR tox 18µM, RORg inh inconclusive, SW480 rereplic inconclusive, MCF10A rerep inconclusive
CCOc1ccccc1Oc1ncnc2c1oc1ccccc12	none (no result: RORg inh, SW480 rereplic, MCF10A rerep, Gal4-VP16 FLuc)
CCc1cc(C(=O)OC)c(NC(=O)c2cc(Br)cs2)s1	KB-V1 MDR tox 16µM
Cc1cccc(OCCn2c(S(=O)(=O)O)nc3ccccc32)c1	none
Cc1ccc(-n2ncc(C#N)c2/N=C/N2CCN(C)CC2)cc1	none
CCc1nc2ccc(C(=O)N(C)Cc3ccco3)cn2c1N(CC)C(=O)NCCc1ccccc1	none (no result: RORg inh, SW480 rereplic, MCF10A rerep, Gal4-VP16 FLuc)
COc1ccc2nc(N/C(N)=N/S(C)(=O)=O)nc(C)c2c1	KB-V1 MDR tox 2.1µM, KB-3-1 tox 8.2µM, MCF10A rerep inconclusive
CCCCCCCCC	none (no result: KB-V1 MDR tox, KB-3-1 tox, SW480 rereplic, MCF10A rerep)
CO[C@@H]1COC(=O)[C@H](C)NC(=O)C/C=C\[C@@H](C)[C@H](OC)COC(=O)[C@H](C)NC(=O)C/C=C\[C@H]1C	none (no result: KB-V1 MDR tox, KB-3-1 tox, SW480 rereplic, MCF10A rerep)
N/C(=N/O)c1nc(N2CCCC2)nc(N(c2ccccc2)c2ccccc2)n1	KB-V1 MDR tox inconclusive, KB-3-1 tox inconclusive, RORg inh 8.9µM, SW480 rereplic inconclusive, MCF10A rerep inconclusive
c1ccc(-c2nnc3nc(N4CCCCC4)nc(N4CCCCC4)n23)cc1	KB-V1 MDR tox 18.4µM, KB-3-1 tox inconclusive (no result: RORg inh, Gal4-VP16 FLuc)
c1nc(SSc2ncnc3nc[nH]c23)c2[nH]cnc2n1	KB-V1 MDR tox 2.3µM, KB-3-1 tox 5.2µM, SW480 rereplic inconclusive, MCF10A rerep inconclusive (no result: RORg inh, Gal4-VP16 FLuc)
CCNc1ncc2nc(-c3cccc(C#N)c3)c(=O)n(C)c2n1	none (no result: KB-V1 MDR tox, KB-3-1 tox, SW480 rereplic, MCF10A rerep)
COc1ccccc1/C=C/C(C)=O	none
CC(C)Cn1c(-c2cccc(S(=O)(=O)N3CCOCC3)c2)n[nH]c1=S	none (no result: RORg inh, Gal4-VP16 FLuc)
O=C([C@H]1O[C@@H](n2ccc(=O)[nH]c2=O)[C@H](O)[C@@H]1O)N1CCC(F)(F)CC1	none (no result: RORg inh, SW480 rereplic, MCF10A rerep, Gal4-VP16 FLuc)
Cn1cccc1CC(=O)NNC(=S)Nc1ccc(Cl)cc1	RORg inh 11.2µM, Gal4-VP16 FLuc inconclusive
Cc1nc(NCc2ccccc2)c2nc(-c3ccccc3)n(CCN(C)C)c2n1	none (no result: KB-V1 MDR tox, KB-3-1 tox, SW480 rereplic, MCF10A rerep)
Cc1ccc(C)c(-n2nnnc2Sc2nnnn2-c2ccccc2)c1	KB-3-1 tox inconclusive, RORg inh inconclusive, SW480 rereplic 9.2µM, MCF10A rerep 5.8µM, Gal4-VP16 FLuc inconclusive
COCCN1C(=O)/C(=C/c2cc3c(cc2Br)OCO3)NC1=S	RORg inh 11µM, Gal4-VP16 FLuc inconclusive
CCc1nn(CC(=O)NCCCOC)c(=O)c2cc3occc3n12	none (no result: RORg inh, SW480 rereplic, MCF10A rerep, Gal4-VP16 FLuc)
N#Cc1ccccc1OCC(=O)N1CCN(c2ccccc2)CC1	none (no result: RORg inh, SW480 rereplic, MCF10A rerep, Gal4-VP16 FLuc)
Cc1cc(C)c2c(N)c(C(=O)Nc3ccc(F)cc3)sc2n1	KB-3-1 tox inconclusive, RORg inh inconclusive, MCF10A rerep 21µM
CC(=O)Nc1ccc(C2=NN(c3ccccc3)C(c3cccs3)C2)cc1 (stereo not given)	SW480 rereplic 12µM, MCF10A rerep inconclusive, Gal4-VP16 FLuc inconclusive
C=CC1=C(C(=O)O)N2C(=O)[C@@H](NC(=O)C(N=O)c3csc(N)n3)[C@H]2SC1 (stereo not given in full)	RORg inh inconclusive, Gal4-VP16 FLuc inconclusive (no result: KB-V1 MDR tox, KB-3-1 tox)
CC(=O)NC(c1ccc(F)c(F)c1)c1nc(-c2ccccc2)cs1 (stereo not given)	none (no result: RORg inh, SW480 rereplic, MCF10A rerep, Gal4-VP16 FLuc)
C=CCn1c(-c2cc(OC)cc(OC)c2)n[nH]c1=S	RORg inh inconclusive, Gal4-VP16 FLuc inconclusive
Cc1nc2c3cc(Cl)ccc3n(CCN3CCCCC3)c2s1	SW480 rereplic 15µM, MCF10A rerep 18µM

Screening data (PubChem BioAssay)
